# Source: PubChem BioAssay (EPA / NIEHS)
# “And” between values parts separate entries of the source, which are not always exact repeats. Equal entries are not always repeated. Results filed as inconclusive are left out. Some compounds were tested as several samples or in several runs, with calls that do not always agree. The source made the active and inactive calls. The calls were made as follows, unless noted: active = hit-call score of the fitted dose curve at least 0.9, where 1 is the maximum; inactive = score below 0.9.
# Key:
# CD69, CD69 (gene 969) = assay: BSK_LPS_CD69: BioMAP Diversity Plus: LPS Assay for CD69 Biomarker Activity (AID 2284303); conditions: primary human HUVEC with PBMC
# Method in brief: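 Human umbilical vein endothelial cells co-cultured with PBMC under LPS stimulation, chemical exposure 24 h; cell-surface CD69 measured by ELISA and fitted in the positive direction versus DMSO.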
# [1] = IUF_NPC3_neuronal_differentiation_120hr: Leibniz Research Institute for Environmental Medicine (IUF) 120-hour Neuronal Differentiation Assay (NPC3) (AID 2284301)
# Method in brief: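 Human fetal (GW 16-19) neural progenitor spheres (0.3 mm) plated on poly-D-lysine/laminin in N2 differentiation medium, exposed 120 h at 37C with half-medium renewal day 3; 7 concentrations. TUBB3+ cells as % of Hoechst nuclei, CNN-identified; DMSO baseline.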
# [2] = IUF_NPC4_neurite_length_120hr: Leibniz Research Institute for Environmental Medicine (IUF) 120-hour Neuronal Morphology Assay for Neurite Length (NPC4) (AID 2284302)
# Method in brief: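 Human fetal neural progenitor spheres (0.3 mm) plated on poly-D-lysine/laminin in N2 differentiation medium, exposed from day 0 for 120 h with half-medium refresh at day 3, 37C. Mean neurite length (um) of TUBB3-positive neurons from skeletonized immunostaining images; DMSO ≤0.1%.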
# [3] = IUF_NPC5_oligodendrocyte_differentiation_120hr: Leibniz Research Institute for Environmental Medicine (IUF) 120-hour Oligodendrocyte Differentiation Assay (NPC5) (AID 2284304; active = hit-call score of the fitted dose curve at least 0.9, where 1 is the maximum;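 also: primary human fetal neural progenitor spheres plated to migrate and differentiate; share of O4-positive cells among Hoechst nuclei found by CNN image analysis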)
# Method in brief: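 After plating on poly-D-lysine/laminin, fetal-derived hNPC spheres differentiated for 120 h at 37C in compound-containing N2 medium, refreshed by half on day 3. O4 immunostaining over Hoechst nuclei in the migration zone gave oligodendrocyte percentage relative to DMSO.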
# [4] = IUF_NPC4_neurite_area_120hr: Leibniz Research Institute for Environmental Medicine (IUF) 120-hour Neuronal Morphology Assay for Neurite Area (NPC4) (AID 2284305; active = hit-call score of the fitted dose curve at least 0.9, where 1 is the maximum)
# Method in brief: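 Human fetal neural progenitor spheres (0.3 mm) plated on poly-D-lysine/laminin in N2 differentiation medium, exposed 120 h (7 concentrations, DMSO ≤0.1%, half-medium refresh day 3). Fixed, TUBB3 immunostained; mean neurite area per neuron by Omnisphero skeletonization.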
# [5] = IUF_NPC2-5_cytotoxicity_72hr: Cytotoxicity Assessment at 72 hours in the Leibniz Research Institute for Environmental Medicine (IUF) Neural Progenitor Cell Migration and Differentiation Assay for Cytotoxicity (NPC2-5) (AID 2284306; active = hit-call score of the fitted dose curve at least 0.9, where 1 is the maximum;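 also: LDH release into supernatant measured by resorufin fluorescence marking membrane damage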)
# Method in brief: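 Human fetal primary neural progenitor spheres (0.3 mm) plated on poly-D-lysine/laminin in N2 differentiation medium, exposed from day 0 at 37C. LDH-dependent resazurin-to-resorufin fluorescence in supernatant at 72 h; 7 concentrations, DMSO at most 0.1%.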
# [6] = IUF_NPC2-5_cytotoxicity_120hr: Cytotoxicity Assessment at 120 hours in the Leibniz Research Institute for Environmental Medicine (IUF) Neural Progenitor Cell Migration and Differentiation Assay (NPC2-5) (AID 2284307; active = hit-call score of the fitted dose curve at least 0.9, where 1 is the maximum;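 as to AC50: LDH released into supernatant as membrane damage marker via resorufin fluorescence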)
# Method in brief: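 Membrane-integrity loss is quantified by LDH in supernatant after five days of exposure of migrating, differentiating human fetal NPC spheres; seven serially diluted concentrations are tested with DMSO kept at or below 0.1%.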
# [7] = IUF_NPC2-5_cell_number_120hr: Cell Number Assessment at 120 hours in the Leibniz Research Institute for Environmental Medicine (IUF) Neural Progenitor Cell Migration and Differentiation Assay (NPC2-5) (AID 2284308);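 also: count of Hoechst-stained nuclei in migration zone around plated human neural progenitor spheres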
# Method in brief: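 Seven-point serial dilutions plus solvent control were applied to plated 0.3 mm hNPC spheres at differentiation start, with medium half-replaced at day 3. Nuclei positive for Hoechst in the migration zone were enumerated at 120 h.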
# [8] = VALA_TUBHUV_Agonist_CellCount: Viability Assessment in the VALA Sciences human Umbilical Vein Endothelial Tubule Formation (TUBHUV) Agonism Assay (AID 2284309; active = hit-call score of the fitted dose curve at least 0.9, where 1 is the maximum)
# Method in brief: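 HUVEC co-cultured 1:3 with HDF for 3 days in 10 ng/ml VEGF, then compounds added in VEGF medium for a further 3 days (72 h). Nuclear-stain/CD31 imaging cell count. Positive-direction fit versus 0.1% DMSO vehicle.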
# [9] = VALA_TUBIPS_Agonist_TubuleLength: VALA Sciences human iPS-derived Endothelial Tubule Formation (TUBIPS) Agonism Assay (AID 2284311; active = hit-call score of the fitted dose curve at least 0.9, where 1 is the maximum)
# Method in brief: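 Human iPS-derived endothelial cells were exposed to compound for 72 h. Tubule formation was imaged by high-content fluorescence and scored as gain of signal relative to DMSO vehicle (agonist mode).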
compound,measurement,setting,value
O=C(O)CCC(F)(F)C(F)(F)C(F)(F)C(F)(F)C(F)(F)F,AC50,"CD69, CD69 (gene 969)",5.95 µM (active)
same,outcome,"CD69, CD69 (gene 969)",inactive
O=C(CCCN1CCC(O)(c2ccc(Cl)cc2)CC1)c1ccc(F)cc1,outcome,[1],inactive
same,outcome,[2],inactive
same,AC50,[3],3.35 µM (active)
same,outcome,[4],inactive
same,outcome,[5],inactive
same,AC50,[6],1.98 µM (active)
same,outcome,[7],inactive
same,outcome,[8],inactive
same,outcome,[9],inactive
OCC(F)(F)C(F)(F)C(F)(F)C(F)(F)C(F)(F)C(F)(F)C(F)(F)C(F)(F)C(F)(F)C(F)(F)C(F)(F)F,outcome,"CD69, CD69 (gene 969)",inactive
O=P(O)(O)CCC(F)(F)C(F)(F)C(F)(F)C(F)(F)C(F)(F)C(F)(F)F,outcome,"CD69, CD69 (gene 969)",inactive
O=C(O)C(F)(F)OC(F)(F)C(F)(F)OC(F)(F)C(F)(F)OC(F)(F)C(F)(F)C(F)(F)C(F)(F)F,AC50,"CD69, CD69 (gene 969)",39.9 µM (active) and 41.2 µM (active)
CC(=O)Nc1ccc(O)cc1,outcome,[1],inactive
same,outcome,[2],inactive
same,outcome,[3],inactive
same,outcome,[4],inactive
same,outcome,[5],inactive
same,outcome,[6],inactive
same,outcome,[7],inactive
